Data on eight molecules can be found in PubChem BioAssay (Tox21).

The nature of experiment [1]: Nuclear factor erythroid 2-related factor 2/antioxidant responsive element (Nrf2/ARE) small molecule agonists: qHTS cell viability counter screen in human keratinocytes (AID 1919968; active = well fitted curve in the direction sought with a large enough effect in the repeat runs; an effect the other way counts as inactive or inconclusive; also: nearly all actives have a fitted effect of over 55% in size). An outline of the steps:
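After a 5 h attachment period, ARE-reporter keratinocytes were dosed with compounds in DMSO and then cultured 23 h at 37 C. Cell viability came from CellTiter-Fluor signal read after a further 1 h.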

A short description of experiment [2]: Nuclear factor erythroid 2-related factor 2/antioxidant responsive element (Nrf2/ARE) small molecule agonists: luciferase reporter gene qHTS assay in human keratinocytes (AID 1919969). Also: nearly all actives have a fitted effect of over 35% in size. Also: potency is read from the fitted curve at half-maximal effect. In general terms: A reporter such as luciferase makes a cellular process visible.
Experiment [3] concerns the target Gonadotropin-releasing hormone receptor (Homo sapiens) (UniProt P30968). Briefly: Human gonadotropin-releasing hormone receptor (GnRHR) small molecule agonists, calcium flux assay in GnRHR-HEK293 cells (AID 1920063). Also: nearly all actives have a fitted effect of over 35% in size. An outline of the steps:
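We seeded human GnRHR-expressing HEK293 cells for 18 hours, loaded them with calcium dye for an hour at 37 C, added test compounds, and recorded fluorescence intensity kinetically for three minutes.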

Experiment [4] concerns the target KiSS-1 receptor (Homo sapiens) (UniProt Q969F8). Kind of experiment: Human kisspeptin (KISS1R) small molecule agonists, calcium flux assay in KISS1R-HEK293 cells (AID 1920064; active = well fitted curve in the direction sought with a large enough effect in the repeat runs; an effect the other way counts as inactive or inconclusive). A digest of the protocol: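 Kinetic calcium assay, 1 s sampling over 3 min at Ex/Em 480/540, in HEK293 cells engineered with human KISS1R; compounds delivered in DMSO after 1 h dye loading.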
In general terms: A change in cytosolic calcium serves as a functional read-out for many receptors and channels.

Experiment [5] is described as follows: G protein-coupled receptor (GPCR) small molecule agonists, calcium flux assay: HEK293 wild type cell line counter screen (AID 1920065). A digest of the protocol:
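Calcium-sensitive dye, loaded 1 h at 37 C into cells cultured 18 h, reports compound-evoked calcium release as fluorescence (Ex/Em 480/540), measured over 3 min. Agonist mode; 15-point titrations, triplicate.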

Experiment [6] in a line: p53 small molecule agonists, cell-based qHTS assay with human liver microsomes: qHTS cell viability counter screen (AID 1963579). Also: nearly all actives have a fitted effect of over 45% in size. An outline of the steps:
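Viability of p53RE-bla cells is measured as CellTiter-Glo luminescence following a 16 h, 37 C incubation with compound, liver microsomes from human donors and NADPH.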

A short description of experiment [7]: p53 small molecule agonists, cell-based qHTS assay with rat liver microsomes: qHTS cell viability counter screen (AID 1963580). Also: nearly all actives have a fitted effect of over 45% in size. An outline of the steps: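 p53RE-bla HCT-116 cells were exposed 16 h at 37 C to compounds with rat liver microsomes (0.5 mg/mL) and NADPH (0.5 mg/mL). Viability was measured in the same wells as ATP content by CellTiter-Glo luminescence.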
A general note: qHTS replaces the single test concentration by a dilution series.

A short description of experiment [8]: p53 small molecule agonists, cell-based qHTS assay: qHTS cell viability counter screen (AID 1963581). Also: nearly all actives have a fitted effect of over 45% in size. A digest of the protocol:
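Following 5 h attachment, HCT-116 p53RE-bla cells took up compound for 16 h at 37 C; the reporter was read with B/G FRET substrate (2 h RT), and viability then via CellTiter-Glo ATP luminescence.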

Experiment [9] has as its target 5-hydroxytryptamine receptor 2A (Homo sapiens) (UniProt P28223). Kind of experiment: 5-hydroxytryptamine receptor 2A (HTR2A) small molecule antagonists, cell-based qHTS assay (AID 1963586). Also: nearly all actives have a fitted effect of over 45% in size. A digest of the protocol: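 Antagonist-mode intracellular calcium assay: DOI (4 nM) added after 5 min compound pre-incubation at room temperature to dye-loaded HTR2A-CHO cells. Fluorescence followed for 3 min, sampled every second.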

The target is the same in experiment [10]. Briefly: 5-hydroxytryptamine receptor 2A (HTR2A) small molecule agonists, cell-based qHTS assay (AID 1963587). Also: nearly all actives have a fitted effect of over 30% in size. An outline of the steps: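 CHO cells stably expressing human HTR2A, plated 18 h, loaded with calcium dye 1 h at 37 C. Agonist mode: compounds added and intracellular calcium fluorescence recorded kinetically for 2 min at 1 sec intervals.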
The target in experiment [11] is Muscarinic acetylcholine receptor M1 (Homo sapiens) (UniProt P11229). Briefly: Cholinergic receptor muscarinic 1 (CHRM1) small molecule antagonists, cell-based qHTS assay (AID 1963588). Also: nearly all actives have a fitted effect of over 40% in size. An outline of the steps:
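CHRM1-CHO calcium-flux assay, antagonist mode. Cells were seeded 18 h, dye-loaded 1 h at 37 C and given compound for 5 min at RT, then acetylcholine was added at 50nM. FDSS fluorescence was read 3 min; 15 concentrations, three runs.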

The target is the same in experiment [12]. Kind of experiment: Cholinergic receptor muscarinic 1 (CHRM1) small molecule agonists, cell-based qHTS assay (AID 1963589). Also: nearly all actives have a fitted effect of over 35% in size. A digest of the protocol:
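Measures agonist-induced intracellular calcium rise. Stable human CHRM1 CHO line, 1 h dye load at 37 C, compounds from DMSO, kinetic fluorescence read.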

Experiment [13] deals with Beta-2 adrenergic receptor (Homo sapiens) (UniProt P07550). Briefly: Adrenergic beta2 receptor (ADRB2) small molecule antagonists, cell-based qHTS assay (AID 1963592). Also: series mostly up to about 92 µM; nearly all actives have a fitted effect of over 50% in size. An outline of the steps: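 Cells (CHO, stable ADRB2 overexpression) incubated 18-20hr at 37C; compounds added from DMSO; agonist mix (1nM isoproterenol, 100uM IBMX, 25uM Ro-20-1724) added; 0.5hr RT; d2-cAMP and anti-cAMP-cryptate added; 1hr RT; 665/615 nm read.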
Chain of Beta-2 adrenergic receptor (Homo sapiens) (P07550 whole entry, looked up): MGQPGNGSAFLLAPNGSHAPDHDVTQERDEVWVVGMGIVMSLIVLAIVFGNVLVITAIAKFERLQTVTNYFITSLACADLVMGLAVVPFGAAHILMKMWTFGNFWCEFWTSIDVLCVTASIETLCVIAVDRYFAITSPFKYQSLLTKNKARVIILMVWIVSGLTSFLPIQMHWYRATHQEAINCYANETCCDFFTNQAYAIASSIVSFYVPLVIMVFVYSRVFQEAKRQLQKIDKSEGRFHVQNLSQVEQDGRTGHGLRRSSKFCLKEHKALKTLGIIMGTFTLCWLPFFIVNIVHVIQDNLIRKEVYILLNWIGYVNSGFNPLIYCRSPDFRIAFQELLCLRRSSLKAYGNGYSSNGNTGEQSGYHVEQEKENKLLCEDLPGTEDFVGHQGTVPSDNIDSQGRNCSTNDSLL

Experiment [14] concerns the target D(2) dopamine receptor (Homo sapiens) (UniProt P14416). Kind of experiment: Dopamine D2 receptor (DRD2) small molecule agonists, cell-based qHTS assay (AID 1963594). Also: nearly all actives have a fitted effect of over 35% in size. A digest of the protocol: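 HEK293 cells stably expressing human DRD2, pre-treated with PDE inhibitor Ro20-1724 (0.1 mM final) and compound 10 min at room temperature, then stimulated with NKH477 (200nM […]) for 30 min. cAMP read by HTRF (665/620 nm).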

For experiment [15] the target is unchanged. Kind of experiment: Dopamine D2 receptor (DRD2) small molecule antagonists, cell-based qHTS assay (AID 1963595; active = well fitted inhibition curve with a large enough effect in the signal ratio in the repeat runs, with a control signal flat; the % refers to the signal ratio). A digest of the protocol: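 DRD2-HEK293; 0.1 mM Ro20-1724; cpd 10 min RT; NKH477 200 nM + quinpirole 12 nM, 30 min RT; HTRF cAMP (cAMP-d2/anti-cAMP cryptate), 665/620 nm ratio after 1 h.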
A short description of experiment [16]: cAMP Responsive Elements (CRE) small molecule agonists, cell-based qHTS assay (AID 1963590). An outline of the steps: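 A CRE-responsive beta-lactamase reporter in HEK 293T cells was used. Treatment ran 3 h at 37 C; detection used LiveBLAzer B/G FRET substrate for 2 h at room temperature.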
The nature of experiment [17]: cAMP Responsive Elements (CRE) small molecule antagonists, cell-based qHTS assay (AID 1963591; active = well fitted inhibition curve with a large enough effect in the signal ratio in the repeat runs, not every such curve was filed as active; the % refers to the signal ratio). An outline of the steps: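 HEK293T cells carrying a CRE-driven beta-lactamase reporter receive compound and NKH477 (0.25 uM final) for 3 h. Fluorescence from LiveBLAzer B/G FRET substrate is read after 2 h at room temperature.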
The target in experiment [18] is Beta-2 adrenergic receptor (Homo sapiens) (UniProt P07550). Briefly: Adrenergic beta2 receptor (ADRB2) small molecule agonists, cell-based qHTS assay (AID 1963593).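 Also: CHO cells stably overexpressing human ADRB2.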 An outline of the steps: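 CHO cells stably over-expressing ADRB2 were plated overnight at 37C, then dosed with compounds plus a stimulation mix containing 100uM IBMX and 25uM Ro-20-1724 for 0.5hr at room temperature. cAMP was measured by HTRF competition, 1hr.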

Each structure is given as a SMILES string. A number with no mark means an inactive call. Results filed as inconclusive are left out. Calls of active or inactive are those of the source. Unless noted, calls follow the shape of the full dose curve.
% is scaled to controls: 0 for no effect and ±100 for the full control effect.

Chain of 5-hydroxytryptamine receptor 2A (Homo sapiens) (P28223 whole entry, looked up): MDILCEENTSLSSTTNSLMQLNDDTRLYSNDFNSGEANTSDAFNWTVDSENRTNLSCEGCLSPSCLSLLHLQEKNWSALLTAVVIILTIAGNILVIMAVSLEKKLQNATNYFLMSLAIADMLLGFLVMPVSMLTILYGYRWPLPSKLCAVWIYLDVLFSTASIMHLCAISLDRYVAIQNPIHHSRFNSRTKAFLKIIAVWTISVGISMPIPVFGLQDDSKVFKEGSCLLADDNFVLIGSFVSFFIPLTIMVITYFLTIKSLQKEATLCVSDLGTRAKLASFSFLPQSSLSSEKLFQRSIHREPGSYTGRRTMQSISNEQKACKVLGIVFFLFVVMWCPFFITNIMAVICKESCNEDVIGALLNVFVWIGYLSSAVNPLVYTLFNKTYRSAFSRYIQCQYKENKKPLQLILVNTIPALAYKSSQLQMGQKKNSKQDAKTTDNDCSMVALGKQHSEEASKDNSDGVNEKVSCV
Chain of Muscarinic acetylcholine receptor M1 (Homo sapiens) (P11229 whole entry, looked up): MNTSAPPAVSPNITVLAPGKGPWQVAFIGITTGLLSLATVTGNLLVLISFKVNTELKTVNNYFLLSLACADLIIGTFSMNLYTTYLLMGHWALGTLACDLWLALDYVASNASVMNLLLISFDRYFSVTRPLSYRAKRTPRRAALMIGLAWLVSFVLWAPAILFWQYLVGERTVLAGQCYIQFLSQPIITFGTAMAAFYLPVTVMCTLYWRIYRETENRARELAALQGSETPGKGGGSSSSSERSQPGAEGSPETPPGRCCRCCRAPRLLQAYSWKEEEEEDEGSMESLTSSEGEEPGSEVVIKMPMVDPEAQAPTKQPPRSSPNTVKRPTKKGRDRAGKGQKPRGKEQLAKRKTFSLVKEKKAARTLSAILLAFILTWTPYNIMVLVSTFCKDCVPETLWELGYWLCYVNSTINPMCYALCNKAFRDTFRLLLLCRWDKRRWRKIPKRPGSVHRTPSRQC
Chain of KiSS-1 receptor (Homo sapiens) (Q969F8 whole entry, looked up): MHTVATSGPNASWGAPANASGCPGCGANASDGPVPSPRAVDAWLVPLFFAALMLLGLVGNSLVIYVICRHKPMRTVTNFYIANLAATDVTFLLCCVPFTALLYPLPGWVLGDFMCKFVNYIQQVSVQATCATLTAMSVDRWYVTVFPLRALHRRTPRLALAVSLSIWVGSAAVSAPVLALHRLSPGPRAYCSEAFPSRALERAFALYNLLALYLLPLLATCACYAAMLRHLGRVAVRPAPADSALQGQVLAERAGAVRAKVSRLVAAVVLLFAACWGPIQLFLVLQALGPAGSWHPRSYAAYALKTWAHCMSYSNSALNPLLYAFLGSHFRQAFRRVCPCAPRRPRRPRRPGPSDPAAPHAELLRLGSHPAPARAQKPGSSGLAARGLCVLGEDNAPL
Chain of D(2) dopamine receptor (Homo sapiens) (P14416 whole entry, looked up): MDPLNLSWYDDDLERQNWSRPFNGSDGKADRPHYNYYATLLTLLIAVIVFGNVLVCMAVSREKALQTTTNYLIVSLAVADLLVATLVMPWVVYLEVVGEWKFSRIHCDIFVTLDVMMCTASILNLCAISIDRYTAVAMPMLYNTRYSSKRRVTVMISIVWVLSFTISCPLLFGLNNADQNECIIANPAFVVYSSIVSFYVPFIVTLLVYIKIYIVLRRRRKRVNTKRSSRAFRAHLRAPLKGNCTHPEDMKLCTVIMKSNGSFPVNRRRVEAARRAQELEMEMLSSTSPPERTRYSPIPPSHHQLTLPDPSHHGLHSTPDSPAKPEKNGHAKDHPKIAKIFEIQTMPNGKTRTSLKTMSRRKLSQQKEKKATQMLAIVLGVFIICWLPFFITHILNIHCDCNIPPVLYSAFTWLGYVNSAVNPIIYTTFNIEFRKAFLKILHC
Chain of Gonadotropin-releasing hormone receptor (Homo sapiens) (P30968 whole entry, looked up): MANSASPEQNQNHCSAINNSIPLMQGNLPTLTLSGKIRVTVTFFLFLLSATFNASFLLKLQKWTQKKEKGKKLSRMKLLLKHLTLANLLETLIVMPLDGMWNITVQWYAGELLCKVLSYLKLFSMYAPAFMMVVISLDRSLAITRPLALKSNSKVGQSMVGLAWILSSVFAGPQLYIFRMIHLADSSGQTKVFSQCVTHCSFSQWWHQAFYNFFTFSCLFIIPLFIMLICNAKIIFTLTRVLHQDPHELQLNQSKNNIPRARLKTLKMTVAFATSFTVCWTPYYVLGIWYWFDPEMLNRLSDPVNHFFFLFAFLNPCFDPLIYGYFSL

On to `NNc1nc(-c2ccccc2)cs1`, for which the Potency result in [1], in experiment [3], in experiment [4], in experiment [5], in experiment [6] and in experiment [7] was “inactive” each time. Moreover, the Potency result in experiment [8], in experiment [9], in experiment [10], in [11], in experiment [12] and in experiment [13] was “inactive” in each case. Also, the Potency result in [14] and in [15] was “inactive” throughout. In [2], the Potency was 62.9 µM (active).
In the case of `OC/C(Br)=C(\Br)CO`, the Potency entry in experiment [1], in [2], in [3], in experiment [4], in experiment [5] and in experiment [6] was “inactive” each time. The Potency entry in [7], in [8], in experiment [9], in experiment [10], in experiment [11] and in experiment [16] was “inactive” in each case. The Potency result in [13], in [14] and in experiment [15] was “inactive” in each case.
`C[C@@H]1CN(c2c(F)c(F)c3c(=O)c(C(=O)O)cn(C4CC4)c3c2F)C[C@H](C)N1`: the activity change, negative = cytotoxicity in [1] was -4.39% [at 19 µM]; in experiment [6], 0.644% [at 13.5 µM]; in [7], 9.6% [at 13.5 µM]; in [8], -8.27% [at 13.5 µM]. For the same molecule, the activity, positive = activation in experiment [2] was 2.76% [at 19 µM]. Also, the activity change in [3] is 0.18% [at 11.8 µM, hits give high values]. Moreover, the activation in experiment [4] was -0.0587% [at 15.8 µM]; in experiment [5], -1.01% [at 11.8 µM]; in experiment [10], -2.83% [at 15.9 µM]; in [16] it was -2.17% [at 19 µM]; in experiment [14] it was 18.6% [at 19 µM]. For the same molecule, the activity, negative = inhibition in [9] was 0.835% [at 12.7 µM]; in [11], 7.07% [at 12.6 µM]. Besides, the activity change, negative = inhibition in experiment [13] was -4.7% [at 19 µM]; in [15] it was -0.82% [at 18.9 µM].
Take `C=CC(=O)N1CCOCC1`: the Potency result in experiment [1], in experiment [2], in experiment [3], in [4], in experiment [5] and in experiment [6] was “inactive” in each case. Also, the Potency entry in experiment [7], in experiment [8], in experiment [9], in experiment [10], in experiment [11] and in experiment [16] was “inactive” in each case. Besides, the Potency entry in experiment [17], in experiment [13], in experiment [18], in experiment [14] and in [15] was “inactive” throughout.
Regarding `CCC(C)(C)OC`, the Potency result in experiment [1], in experiment [2], in experiment [3], in experiment [4], in experiment [5] and in [6] was “inactive” each time. In addition, the Potency entry in [7], in [8], in experiment [9], in experiment [10], in experiment [11] and in [16] was “inactive” in each case. Also, the Potency entry in experiment [13], in experiment [18] and in experiment [15] was “inactive” each time.
For `CN1C(C)(C)CC(O)CC1(C)C`, the Potency entry in [1], in experiment [2], in [3], in [4], in [5] and in experiment [6] was “inactive” throughout. In addition, the Potency result in [7], in experiment [8], in experiment [9], in experiment [10], in [11] and in experiment [16] was “inactive” throughout. Moreover, the Potency entry in experiment [17], in experiment [13], in experiment [14] and in experiment [15] was “inactive” each time.
In the case of `CC[N+](C)(CC)CCOC(=O)C1c2ccccc2Oc2ccccc21`, the Potency entry in [1], in experiment [2], in [3], in [4], in experiment [5] and in experiment [6] was “inactive” in each case. Besides, the Potency entry in experiment [7], in experiment [8], in experiment [9], in experiment [10], in experiment [12] and in experiment [16] was “inactive” in each case. In addition, the Potency result in experiment [17], in experiment [13], in [14] and in experiment [15] was “inactive” in each case.
For `C=C(C)C(=O)OCCOP(=O)(O)OCCOC(=O)C(=C)C`, the Potency result in experiment [1], in experiment [2], in [3], in experiment [4], in experiment [5] and in [6] was “inactive” throughout. Besides, the Potency result in experiment [7], in [8], in [9], in experiment [10], in experiment [12] and in [16] was “inactive” each time. Besides, the Potency entry in experiment [17], in experiment [13], in experiment [18], in experiment [14] and in experiment [15] was “inactive” throughout.
